# Results as given in PubChem BioAssay AID1159580 (chemical genetic matrix, 2015).
# Several values for one entry are separate records, joined by “and”; a condition that tells them apart may be missing. Identical values can stand only once. Out of some 5,500 compounds screened, about 2,000 (36%) were called active. Another 18% or so got no clear call; they are omitted. Rule as the data show it: active = normalized growth mostly below about 0.91 (no sharp cut-off); inconclusive = no clear call, values can overlap the other calls; inactive = mostly above about 0.92. The list shows a part of the results.
# Experiment: chemical genetic growth profiling, strain panel (AID 1159580);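 also: tested at 20 µM; growth read once vehicle control cultures reached saturation at 30 °C; 1 = growth at the plate median or of vehicle wells; lower values mean less growth of the strain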
# Conditions: S. cerevisiae deletion strains, growth OD
smiles,measurement,setting,value
CC[C@@]1(O)C(=O)OCc2c1cc1n(c2=O)Cc2cc3ccccc3nc2-1,normalized growth,"locus YAL013W, strain DEP1, stronger effect = lower value",0.829 (active)
same,normalized growth,"locus YAL021C, strain ccr4, stronger effect = lower value",0.327 (active)
same,normalized growth,"locus YAL026C, strain drs2, stronger effect = lower value",0.626 (active)
same,normalized growth,"locus YAL030W, strain snc1, stronger effect = lower value",0.813 (active)
same,normalized growth,"locus YBL061C, strain skt5, stronger effect = lower value",0.859 (active)
same,normalized growth,"locus YBR009C, strain hhf1, stronger effect = lower value",0.681 (active)
same,normalized growth,"locus YBR021W, strain FUR4, stronger effect = lower value",0.889 (inactive)
same,normalized growth,"locus YBR023C, strain chs3, stronger effect = lower value",0.803 (active)
same,normalized growth,"locus YBR171W, strain sec66, stronger effect = lower value",0.949 (inactive)
same,normalized growth,"locus YBR229C, strain ROT2, stronger effect = lower value",0.982 (inactive)
same,normalized growth,"locus YBR231C, strain swc5, stronger effect = lower value",0.696 (active)
same,normalized growth,"locus YBR279W, strain paf1, stronger effect = lower value",0.98 (inactive)
same,normalized growth,"locus YCL011C, strain gbp2, stronger effect = lower value",0.577 (active)
same,normalized growth,"locus YCL016C, strain dcc1, stronger effect = lower value",0.134 (active)
same,normalized growth,"locus YCL029C, strain bik1, stronger effect = lower value",0.884 (active)
same,normalized growth,"locus YCL061C, strain MRC1, stronger effect = lower value",0.821 (active)
same,normalized growth,"locus YCL069W, strain vba3, stronger effect = lower value",0.788 (active)
same,normalized growth,"locus YCR088W, strain abp1, stronger effect = lower value",0.747 (active)
same,normalized growth,"locus YDL005C, strain med2, stronger effect = lower value",0.882 (active)
same,normalized growth,"locus YDL035C, strain GPR1, stronger effect = lower value",0.843 (active)
same,normalized growth,"locus YDL040C, strain nat1, stronger effect = lower value",0.952 (inactive)
same,normalized growth,"locus YDL074C, strain BRE1, stronger effect = lower value",0.613 (active)
same,normalized growth,"locus YDL101C, strain DUN1, stronger effect = lower value",0.654 (active)
same,normalized growth,"locus YDL134C, strain PPH21, stronger effect = lower value",0.81 (active)
same,normalized growth,"locus YDL185W, strain tfp1, stronger effect = lower value",0.782 (active)
same,normalized growth,"locus YDL192W, strain arf1, stronger effect = lower value",0.838 (active)
same,normalized growth,"locus YDR001C, strain nth1, stronger effect = lower value",0.882 (active)
same,normalized growth,"locus YDR069C, strain doa4, stronger effect = lower value",0.767 (active)
same,normalized growth,"locus YDR101C, strain arx1, stronger effect = lower value",0.897 (active)
same,normalized growth,"locus YDR137W, strain rgp1, stronger effect = lower value",0.74 (active)
same,normalized growth,"locus YDR150W, strain NUM1, stronger effect = lower value",0.998 (inactive)
same,normalized growth,"locus YDR159W, strain sac3, stronger effect = lower value",0.821 (active)
same,normalized growth,"locus YDR162C, strain NBP2, stronger effect = lower value",0.688 (active)
same,normalized growth,"locus YDR195W, strain ref2",0.538 (active)
same,normalized growth,"locus YDR297W, strain sur2, stronger effect = lower value",0.884 (active)
same,normalized growth,"locus YDR318W, strain mcm21, stronger effect = lower value",0.796 (active)
same,normalized growth,"locus YDR334W, strain swr1, stronger effect = lower value",0.786 (active)
same,normalized growth,"locus YDR335W, strain msn5, stronger effect = lower value",0.841 (active)
same,normalized growth,"locus YDR388W, stronger effect = lower value",0.793 (active)
same,normalized growth,"locus YDR392W, strain spt3, stronger effect = lower value",0.284 (active)
same,normalized growth,"locus YDR502C, strain sam2, stronger effect = lower value",0.803 (active)
same,normalized growth,"locus YEL003W, strain gim4, stronger effect = lower value",0.834 (active)
same,normalized growth,"locus YEL037C, strain rad23, stronger effect = lower value",0.851 (active)
same,normalized growth,"locus YEL061C, strain CIN8 (second series), stronger effect = lower value",0.848 (active)
same,normalized growth,"locus YEL061C, strain CIN8, stronger effect = lower value",0.947 (inactive)
same,normalized growth,"locus YER015W, strain faa2, stronger effect = lower value",0.784 (active)
same,normalized growth,"locus YER016W, strain bim1, stronger effect = lower value",0.754 (active)
same,normalized growth,"locus YER110C, stronger effect = lower value",0.944 (inactive)
same,normalized growth,"locus YER111C, strain swi4, stronger effect = lower value",0.97 (inactive)
same,normalized growth,"locus YER155C, strain BEM2 (second series), stronger effect = lower value",0.887 (inactive)
same,normalized growth,"locus YER155C, strain BEM2, stronger effect = lower value",0.837 (active)
same,normalized growth,"locus YER167W, strain BCK2, stronger effect = lower value",0.82 (active)
same,normalized growth,"locus YFR010W, strain ubp6, stronger effect = lower value",0.617 (active)
same,normalized growth,"locus YGL078C, strain dbp3, stronger effect = lower value",0.883 (active)
same,normalized growth,"locus YGL086W, strain mad1, stronger effect = lower value",0.847 (active)
same,normalized growth,"locus YGL167C, strain pmr1, stronger effect = lower value",0.95 (inactive)
same,normalized growth,"locus YGL173C, strain kem1, stronger effect = lower value",0.882 (active)
same,normalized growth,"locus YGL227W, strain vid30, stronger effect = lower value",0.894 (active)
same,normalized growth,"locus YGL240W, strain doc1, stronger effect = lower value",0.565 (active)
same,normalized growth,"locus YGL248W, strain PDE1, stronger effect = lower value",0.879 (active)
same,normalized growth,"locus YGL253W, strain hxk2, stronger effect = lower value",0.885 (active)
same,normalized growth,"locus YGR135W, strain pre9, stronger effect = lower value",0.878 (active)
same,normalized growth,"locus YGR229C, strain SMI1, stronger effect = lower value",0.384 (active)
same,normalized growth,"locus YGR252W, strain gcn5, stronger effect = lower value",0.655 (active)
same,normalized growth,"locus YHR013C, strain ard1, stronger effect = lower value",0.868 (inactive)
same,normalized growth,"locus YHR027C, strain rpn1, stronger effect = lower value",0.933 (inactive)
same,normalized growth,"locus YHR030C, strain SLT2, stronger effect = lower value",0.94 (inactive) and 0.843 (active)
same,normalized growth,"locus YHR079C, strain IRE1 (second series), stronger effect = lower value",0.801 (active)
same,normalized growth,"locus YHR079C, strain IRE1, stronger effect = lower value",0.791 (active)
same,normalized growth,"locus YHR094C, strain hxt1, stronger effect = lower value",0.941 (inactive)
same,normalized growth,"locus YHR129C, strain ARP1, stronger effect = lower value",0.801 (active)
same,normalized growth,"locus YHR142W, strain chs7, stronger effect = lower value",0.772 (active)
same,normalized growth,"locus YHR200W, strain rpn10, stronger effect = lower value",0.711 (active)
same,normalized growth,"locus YIL066C, strain RNR3, stronger effect = lower value",0.921 (inactive)
same,normalized growth,"locus YIL073C, strain SPO22, stronger effect = lower value",0.598 (active)
same,normalized growth,"locus YIL125W, strain kgd1, stronger effect = lower value",0.774 (active)
same,normalized growth,"locus YIR030C, strain dcg1, stronger effect = lower value",0.826 (active)
same,normalized growth,"locus YJL092W, strain hpr5, stronger effect = lower value",0.22 (active)
same,normalized growth,"locus YJL095W, strain BCK1 (second series), stronger effect = lower value",0.855 (active)
same,normalized growth,"locus YJL095W, strain BCK1, stronger effect = lower value",0.751 (active) and 0.84 (active)
same,normalized growth,"locus YJL115W, strain asf1, stronger effect = lower value",0.132 (active)
same,normalized growth,"locus YJL129C, strain trk1, stronger effect = lower value",0.537 (active)
same,normalized growth,"locus YJL134W, strain LCB3, stronger effect = lower value",0.997 (inactive)
same,normalized growth,"locus YJL154C, strain vps35, stronger effect = lower value",0.811 (active)
same,normalized growth,"locus YJL164C, strain tpk1, stronger effect = lower value",0.634 (active)
same,normalized growth,"locus YJL166W, strain qcr8, stronger effect = lower value",0.748 (active)
same,normalized growth,"locus YJL168C, strain set2, stronger effect = lower value",0.961 (inactive)
same,normalized growth,"locus YJL187C, strain SWE1 (second series), stronger effect = lower value",0.848 (active)
same,normalized growth,"locus YJL187C, strain SWE1, stronger effect = lower value",0.876 (active)
same,normalized growth,"locus YJR043C, strain POL32, stronger effect = lower value",0.561 (active)
